# Source: paper PMC5540273 (PLoS ONE, 2017)
# Test system: CDKL1
# Details: concentration: 1 μM,replicates: in singlicate; n = 1
# 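Note: KINOMEscan kinase panel screen.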
row,SMILES,%Inh [%]
1,Cc1n[nH]c2ccc(-c3cc(OC[C@@H](N)Cc4ccccc4)cnc3-c3ccoc3)cc12.O=C(O)C(F)(F)F.O=C(O)C(F)(F)F [GSK507358],6
2,CC(C)Nc1cc(-c2ccc3c(N)n[nH]c3c2)nc(N)n1 [GSK2221681],0
3,CNC(=O)c1ccccc1Sc1ccc2c(/C=C/c3ccccn3)n[nH]c2c1,8
4,Cl.Cl.NC[C@H](Cc1ccc(C(F)(F)F)cc1)NC(=O)c1cc(Br)c(-c2ccnc3[nH]ccc23)s1 [GSK1487252],6
5,Cl.Cl.Nc1nc(-c2ccc3c(N)n[nH]c3c2)cc(N2CCCC(NC(=O)c3ccccc3)C2)n1 (stereo not drawn) [GSK2286775],0
6,O=C(NCCCN1CCOC1=O)c1cnc(NCc2cc(Cl)ccc2Cl)nc1NC1CCCC1,25
7,CN(C)CC(O)COc1ccc(Nc2nccc(-c3cnn4nc(N5CCOCC5)ccc34)n2)cc1 (stereo not drawn) [GW767488],67
8,Cc1ccc(-n2nc(C(C)(C)C)cc2NC(=O)Nc2ccc(OCCN3CCOCC3)c3ccccc23)cc1 [GW839464],32
9,Cc1cc(C(=O)Nc2ccc(Oc3ccc4nc(NC(=O)C5CC5)cn4n3)cc2)nn1-c1ccccc1,55
10,C=CC(=O)Nc1cc2c(Nc3ccc(F)c(Cl)c3)ncnc2cc1OCCCN1CCOCC1 [GW781483],17
11,Cc1cc2cn[nH]c2cc1-c1cccc2c(N)c(C(N)=O)nnc12,29
12,C[C@@H]1CCN(C(=O)CC#N)C[C@@H]1N(C)c1ncnc2[nH]ccc12,3
13,CC(C)N1C(=O)Cc2cc(Nc3ncc(C(F)(F)F)c(NCc4cccc(S(C)(=O)=O)c4)n3)ccc21,0
14,C[C@H]1Oc2cc(cnc2N)-c2c(nn(C)c2C#N)CN(C)C(=O)c2ccc(F)cc21,34
15,Cc1occc1-c1nc(N)c(OC[C@@H](N)Cc2c[nH]c3ccccc23)cc1-c1cc2c(C)n[nH]c2cn1 [GSK1660450],0
16,Cc1ccc2c(-c3ccncc3)c(-c3ccc(F)cc3)nn2c1.Cl [GW461484],15
17,CCN(CC)CCCCNc1ncc2cc(-c3c(Cl)cccc3Cl)c(NC(=O)NC(C)(C)C)nc2n1,14
18,CCN(CC)CCOc1ccc(Nc2ncc3cc(-c4c(Cl)cccc4Cl)c(=O)n(C)c3n2)cc1 [SB-601273],12
19,NC(=O)c1cc(-c2ccccc2)cc2c(C3CCNCC3)c[nH]c12 [GSK301362],1
20,CCn1c(-c2nonc2N)nc2c(C#CC(C)(C)O)nc(OCCN)cc21.Cl.Cl [GSK902056],0
21,O=C(NCCNc1ccnc(NCc2ccc(F)cc2)n1)c1cc2ccccc2s1 [GSK1379944],12
22,Cl.Oc1cc(-c2nc(-c3ccccc3)[nH]c2-c2ccncc2)ccc1Cl [SB-386023],0
23,COc1ccc(C[C@@H](CN)NC(=O)c2cc(Br)c(-c3ccnc4[nH]ccc34)s2)cc1.Cl.Cl [GSK1389063],80
24,Cl.Cl.NC[C@H](CC1CCCCC1)NC(=O)c1cc(Br)c(-c2ccnc3[nH]ccc23)s1 [GSK1581427],12
25,CN(C)CCOc1ccc(-c2cc(-c3c[nH]nc3-c3ccccn3)ccn2)cc1 [GW835314],25
26,C[C@@H](Oc1cc(-c2cnn(C3CCNCC3)c2)cnc1N)c1c(Cl)ccc(F)c1Cl,20
27,Nc1nc(Nc2ccccc2)cc(-c2ccc3c(N)n[nH]c3c2)n1 [GSK2225749],0
